Out of some 350,000 compounds screened, about 1,300 (0.37%) were called active. Only a selection was taken, and actives are over-represented in it overall. Values without a mark were called inactive.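 Rule for the calls: active = mean added fluorescence quench of at least 8% versus neutral control, with both replicates also reaching 8%; inconclusive = only one of the mean or replicate conditions met; inactive = mean below 8% and not both replicates reaching 8%.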

This assay in a line: F508del CFTR correction, initial screen, CFBE line, single point (AID 720511).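 Note: cells transiently co-express mutant CFTR-F508del with the halide-sensitive YFP; corrector assay measuring rescue of mutant channel to the surface after 24 h compound exposure.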 The settings on record: CFBE cells, YFP halide quenching, at 7.58 µM, hits give high values, % fluorescence drop versus neutral controls, stimulated with forskolin plus potentiator P3.
On to `CNC(=O)C[C@@H]1CC[C@@H]2[C@@H](COc3ccc(NC(=O)c4ccc5c(c4)OCO5)cc3C(=O)N2C)O1`, for which the activity (quench increase) was 0.442%.
The same measure for `CCCN1[C@H](C(=O)N2CCCCC2)[C@@H](CO)[C@@H]2Cn3c(ccc(-c4ccccc4F)c3=O)[C@@H]21`: 1.6%.
For `COc1ccc(S(=O)(=O)N(C)C[C@H]2Oc3ccc(NS(=O)(=O)c4ccc(C)cc4)cc3CC(=O)N([C@@H](C)CO)C[C@@H]2C)cc1`, the activity (quench increase) is -1.33%.
In the case of `CC(=O)N(C)C[C@H]1Oc2ncc(-c3cccc(F)c3)cc2C(=O)N([C@@H](C)CO)C[C@H]1C`, the activity (quench increase) is -3.71%.
The same measure for `Cc1ccc(S(=O)(=O)N[C@H]2CC[C@@H](CC(=O)N3CCc4ccccc4C3)O[C@H]2CO)cc1`: -3.27%; for `CCOC(=O)C(C)Oc1cccc2c(=O)n(CC(=O)NCCc3ccc(OC)c(OC)c3)ccc12` (stereo unspecified): 2.66%.
As to `O=C1Nc2ccccc2C1=NN=Cc1ccco1`, the activity (quench increase) was -2.93%.
For `Cn1cc(C2OC(=O)c3ccccc32)c2ccccc21` (stereo unspecified), the activity (quench increase) is 1.54%.
As for `Cc1cccc(C(=O)OCC(=O)NC(C)C2CC3CCC2C3)c1O` (stereo unspecified), the activity (quench increase) was 25.6% (active).
For `O=C(C[C@H]1C[C@@H]2c3cc(NC(=O)CC4CC4)ccc3O[C@@H]2[C@H](CO)O1)NCc1ccccn1`, the activity (quench increase) was -1.26%.
For `O=C(CN1CCOCC1)Nc1cccc([N+](=O)[O-])c1` the value was -2.49%; for `COC(=O)COc1cccc2c(=O)n(CC(=O)NCc3ccccc3)ccc12`, 11% (active).
As to `CC(C)(C)C(=O)OCc1nc(-c2ccc(O)c(O)c2)cs1`, the activity (quench increase) was 8.8% (active).
The same measure for `O=C(Cn1c(NCCO)nc2ccccc21)c1ccc(Cl)cc1Cl`: 1.26%; for `COc1ccc(C(=O)N/N=C(\C)CC(=O)Nc2ccc(Cl)cn2)cc1`: 0.068%; for `O=C(C1CCOCC1)N1CC(=O)N2[C@H](CO)[C@@H](c3ccc(C#CC4CCCC4)cc3)[C@H]2C1`: -0.867%.
In the case of `O=C(C1CCC1)N1CC(=O)N2[C@H](C1)[C@@H](c1ccc(-c3ccccc3F)cc1)[C@@H]2CO`, the activity (quench increase) was 1.31%.
As for `COc1ccc(/C=C2\N=C3CCCN3C2=O)cc1`, the activity (quench increase) was -1.7%.
Consider `COc1cccc(S(=O)(=O)N[C@H]2C=C[C@@H](CC(=O)NCc3ccc(F)cc3)O[C@@H]2CO)c1`, for which the activity (quench increase) was -1.9%.
Turning to `Cc1cccc(S(=O)(=O)N2C[C@@H]3[C@H](c4ccccc42)[C@H](CO)N3CC2CCOCC2)c1`, the activity (quench increase) is -1%.
Regarding `COc1ccc(/C=N/N=C2/C(=O)Nc3ccccc32)cc1O`, the activity (quench increase) was -1.27%.
Turning to `NC(=O)CC(NC(=O)Cc1ccc(Br)cc1)c1ccc(NC2CC3CCC2C3)c([N+](=O)[O-])c1` (stereo unspecified), the activity (quench increase) is 10.1% (active).
`C[C@@H](O)C#Cc1ccc([C@@H]2[C@H]3CN(S(=O)(=O)c4ccccc4)CCCCN3[C@H]2CO)cc1`: the activity (quench increase) is 1.07%.
For the compound `CS(=O)(=O)Nc1ccc2c(c1)[C@H]1C[C@H](CC(=O)NCc3ccc(Oc4ccccc4)cc3)O[C@H](CO)[C@H]1O2`, the activity (quench increase) was 4.1%.
Take `COc1ccc(NC(=O)N(C)C[C@H]2Oc3cc(C#CCN(C)C)ccc3S(=O)(=O)N([C@@H](C)CO)C[C@@H]2C)cc1`: the activity (quench increase) was -0.575%.
Consider `CC(=O)N(C)C[C@H]1Oc2ncc(C#Cc3ccccn3)cc2C(=O)N([C@H](C)CO)C[C@@H]1C`, for which the activity (quench increase) is 0.118%.
On to `CN(C)CCNC(=O)c1ccc(Cl)c2cc3ccccc3nc12`, for which the activity (quench increase) is 12.3% (active).
Regarding `CCC(=O)N(C)C[C@H]1Oc2cc(C#CC3CC3)ccc2S(=O)(=O)N([C@@H](C)CO)C[C@@H]1C`, the activity (quench increase) is -0.535%.
Take `Cc1c(C(=O)NC(C)C2CC3CCC2C3)cccc1[N+](=O)[O-]` (stereo unspecified): the activity (quench increase) was -0.675%.
As to `CC(C)CC#Cc1cnc2c(c1)C(=O)N([C@@H](C)CO)C[C@H](C)[C@@H](CN(C)S(=O)(=O)c1cn(C)cn1)O2`, the activity (quench increase) was 3.77%.
Consider `CCCNC(=O)Nc1ccc2c(c1)C(=O)N(C)C[C@H](OC)[C@H](C)CN(Cc1cccnc1)[C@@H](C)CO2`, for which the activity (quench increase) is -2.17%.
The same measure for `COc1ccc(S(=O)(=O)Nc2ccc3c(c2)C(=O)N([C@H](C)CO)C[C@H](C)[C@@H](CN(C)Cc2ccc(-c4ccccc4)cc2)O3)cc1`: 1.93%.
Consider `CCCC(=O)Nc1ccc2c(c1)OC[C@H](C)N(S(=O)(=O)c1cn(C)cn1)C[C@@H](C)[C@H](OC)CN(C)C2=O`, for which the activity (quench increase) is -4.43%.
Take `C[C@@H]1CCCCO[C@@H](CN(C)Cc2ccncc2)[C@H](C)CN([C@@H](C)CO)C(=O)c2cc(N(C)C)ccc2O1`: the activity (quench increase) is -0.227%.
Consider `O=C(C[C@H]1C=C[C@@H](NC(=O)NC2CCCCC2)[C@@H](CO)O1)NCc1ccc(Cl)cc1`, for which the activity (quench increase) was 0.0755%.
In the case of `CCOc1ccc(-c2cc(C(=O)N/N=C/c3ccc(O)cc3)c3ccccc3n2)cc1`, the activity (quench increase) is 12.2% (active).
For `NC(=O)CC(NC(=O)Cc1cccc2ccccc12)c1ccc(NCc2cc(F)ccc2F)c([N+](=O)[O-])c1` (stereo unspecified), the activity (quench increase) is 0.166%.
With `C/C=C/c1ccc([C@H]2[C@@H](CNC(C)C)N(c3nc(CC)cs3)[C@H]2CO)cc1`, the activity (quench increase) is 2.62%.
The same measure for `COc1ccc(NC(=O)C2(C)Cc3c(-c4cccc(NC(C)=O)c4)ccnc3O2)cc1` (stereo unspecified): 9.41% (active).
Turning to `C[C@@H](NC(=O)[C@@H]1[C@@H](CO)[C@@H]2Cn3c(ccc(C4=CCCCC4)c3=O)[C@@H]2N1C)c1ccccc1`, the activity (quench increase) was 1.82%.
Take `COc1cccc(NC(=O)COc2cc(C)cc3oc(=O)cc(C)c23)c1`: the activity (quench increase) was 2.8%.
The same measure for `CCCNC(=O)N1CC2(CN(C(=O)c3cnccn3)C2)c2c([nH]c3cc(OC)ccc23)[C@@H]1CO`: -0.147%; for `CCCN(C)C[C@@H]1Oc2ncc(-c3ccccc3F)cc2C(=O)N([C@@H](C)CO)C[C@@H]1C`: -1.56%; for `CCOc1ccc(NC(=O)CCNC(=O)c2ccc(Br)cc2)cc1`: -1.36%.
The same measure for `O=C(Nc1ccc(OC(F)(F)F)cc1)c1ccc2c(c1)no[n+]2[O-]`: 14.5% (active); for `COc1ccc(NC(=O)C2Cc3c(-c4ccc(Cl)cc4)ccnc3O2)cc1` (stereo unspecified): -2.37%.
On to `COc1ccc(-c2c(C)cc3oc(=O)cc(-c4ccccc4)c3c2C)cc1C=O`, for which the activity (quench increase) is 0.386%.
On to `COc1cc(OC)cc(C(=O)N[C@H](C(=O)Nc2nc3ccccc3[nH]2)C(C)C)c1`, for which the activity (quench increase) is 13.5% (active).
Regarding `Cc1ccc(S(=O)(=O)N2C[C@H](O)COC[C@H]3O[C@H](CC(=O)N[C@H]4CCN(Cc5ccccc5)C4)CC[C@@H]32)cc1`, the activity (quench increase) was 0.736%.
Take `COc1cc(OC)cc(C(=O)N[C@H](C(=O)NNC(=O)c2ccc(Br)cc2)C(C)C)c1`: the activity (quench increase) was -1.77%.
Take `COc1ccc(S(=O)(=O)Nc2ccc3c(c2)C(=O)N([C@@H](C)CO)C[C@@H](C)[C@H](CN(C)C(=O)Nc2ccc(C(F)(F)F)cc2)OCCCC[C@@H](C)O3)cc1`: the activity (quench increase) was -1.09%.

Values taken from PubChem BioAssay AID720511 (Broad Institute, 2013).
